Experimental data as given in ChEMBL document CHEMBL3988442, “University of Dundee, Small-Polar-MMV Screening Library” (2021).

target: AMP-activated protein kinase, AMPK (Homo sapiens) (UniProt P54646+O43741+P54619+Q9UGJ0+Q9Y478+Q13131+Q9UGI9); experiment: AMP-dependent Kinase enzyme assay. An in vitro enzyme assay that detects ADP turnover that is directly proportional to AMPK activity. This uses naive AMPK that is activated during the assay with MK-8722; format: functional; set-up: scale not given: direction of the effect not stated beside the values; conditions: 30 µM

First: O=C(COCc1ccccc1)NCc1ccc(O)c(F)c1
Second: C[S+]([O-])c1cccc(NC(=O)N[C@H](CCO)c2ccccc2)c1 (stereo not given in full)
The Percent Effect of the first is higher: 8.21% for the first, -2.38% for the second.

Compared with CC(C)c1nccc(CN(C)Cc2cccc(-n3cccn3)c2)n1, CC(C)c1cc(NC(=O)Cn2ccc(=O)c3ccccc32)[nH]n1 is higher in Percent Effect: -3.37% for the first, 4.99% for the second.

Going from C[C@@H]1CN(C(=O)Cn2ccc3ncccc3c2=O)C[C@H](C)O1 to N#Cc1ncn(CC(=O)N2CCCC2c2cccs2)n1 (stereo not given), the Percent Effect falls from -2.09% to -12%.

Compared with Cc1ccnc(C2CCN(CCCOc3ccccc3F)C2)n1 (stereo not given), CCc1ccccc1OCCN(C)C(=O)CN1CCCC1 is lower in Percent Effect: 6.41% for the first, -130% for the second.

Going from Oc1ccc(N2CCC(Cc3ccccc3)CC2)nn1 to CSc1ccccc1NC(=O)c1ccc(N2CCOCC2)nn1, the Percent Effect falls from 9.16% to -1.6%.

Compared with Cc1sc(C(=O)NS(C)(=O)=O)cc1-c1ccc(F)cc1, COc1ccccc1C(C)(C)NC(=O)Nc1ccc(F)c(C(N)=O)c1 is lower in Percent Effect: -4.08% for the first, -5.46% for the second.

Compared with O=C(NCC(O)c1cccc(F)c1)C1CCN(C(=O)C2CCC2)CC1 (stereo not given), CN(CC(O)C(F)(F)F)C(=O)Nc1cccc(N2CCCC2)c1 (stereo not given) is lower in Percent Effect: -3.62% for the first, -4.79% for the second.

Compared with Cc1cc(NC(=O)C2CCN(c3ncccc3C#N)CC2)no1, CC(C)c1cc(C(=O)N(Cc2ccncc2)CC2CCCO2)no1 (stereo not given) is lower in Percent Effect: 4.93% for the first, -4.12% for the second.

Compared with Cc1nsc(N2CCCN(CC(=O)N(C)C3CC3)CC2)n1, Cc1ccc(N2CCCN(C(=O)CCc3ccsc3)CC2)nn1 is lower in Percent Effect: 7.25% for the first, -4.33% for the second.

First: COc1coc(CN2CCCC3(CCC(=O)N(CC4CC4)C3)C2)cc1=O (stereo not given)
Second: COCCCN1CC2(CCCN(CCn3cc(Cl)cn3)C2)CCC1=O (stereo not given)
The Percent Effect of the first is higher: 8.74% for the first, 5.56% for the second.

First: Cn1ccnc1CN1CCN(Cc2cc(-c3ccccc3)no2)CC1
Second: CC1(c2ncc(CN3CCN(c4ccccn4)CC3)cn2)CCCCO1 (stereo not given)
The Percent Effect of the first is lower: -2.31% for the first, 5.55% for the second.

Going from Cn1ncc2c1CCCC2NCc1cccnc1 (stereo not given) to Cc1nccn1-c1nccnc1C1CCCN(C)C1 (stereo not given), the Percent Effect falls from 5.94% to 1.28%.

Compared with CNS(=O)(=O)CC(=O)N(C1CC1)C1Cc2ccccc2C1, O=C1CN(C(=O)CC2c3ccccc3CCc3ccccc32)CCN1 is higher in Percent Effect: -3.11% for the first, 30.9% for the second.

First: CC(=O)N1CCN(C(=O)NC(C)Cn2ccnc2)CC1 (stereo not given)
Second: Cc1ccc(C(=O)N(C)CC(=O)N2CCCC2)c(C)c1
The Percent Effect of the first is lower: -4.12% for the first, -2.76% for the second.

First: Cc1sc2ccccc2c1S(=O)(=O)NCCNC(=O)C(C)C
Second: Cc1ccc(CNC(=O)NCc2ccco2)s1
The Percent Effect of the first is lower: -0.0872% for the first, 2.27% for the second.

Going from CN(C)c1ccccc1C(=O)N1CCCC(c2ccc(C(=O)O)cc2)C1 (stereo not given) to CN1CCOC(CNCC(=O)NCCc2ccc(F)cc2)C1 (stereo not given), the Percent Effect rises from -3.47% to 4.27%.

Compared with CC(C)[C@@H]1CN(Cc2cnc3c(S(C)(=O)=O)cnn3c2)C[C@H]1N(C)C, CCC[C@@H]1CN(Cc2cc(C#N)n(C)c2C)C[C@H]1NS(C)(=O)=O is lower in Percent Effect: -8.81% for the first, -87.1% for the second.

Compared with COCCN(Cc1sccc1C)C(=O)COc1cccnc1, Cc1ccc(CN(C(=O)NC2CCS(=O)(=O)C2)C2CC2)o1 (stereo not given) is higher in Percent Effect: -3.19% for the first, 1.3% for the second.

Going from CC(C)(C)OC(=O)N[C@H]1CCN(c2cncc(Br)c2)C1 to CC(C)(C)NC(=O)CN1CCNCC1, the Percent Effect falls from 6.52% to 1.56%.

Going from CC(C)c1nnc2n1CCN(Cc1ccc3c(c1)OCO3)CC2 to CC(O)CN(C)S(=O)(=O)c1ccc(C#N)cc1F (stereo not given), the Percent Effect falls from 9.68% to 1.31%.
